Screening data from PubChem.
An excerpt weighted towards active compounds, which were near 13% of everything screened.
UCHL1 block = inhibitors of human UCHL1 deubiquitinase; Ubiquitin carboxyl-terminal hydrolase isozyme L1 (Homo sapiens), P09936; purified UCHL1, Ub-rhodamine cleavage fluorescence; inhibition, % at 20 µM; hit rate 0.2% among 47,000; AID 1645859, 2021
USP30 inh = inhibitors of human USP30 deubiquitinase; purified USP30, Ub-rhodamine cleavage fluorescence; inhibition, % at 25 µM; Ubiquitin carboxyl-terminal hydrolase 30 (Homo sapiens), Q70CQ3; hit rate 5.3% among 47,000
USP7 block = inhibitors of human USP7 deubiquitinase; Ubiquitin carboxyl-terminal hydrolase 7 (Homo sapiens), Q93009; purified USP7, Ub-rhodamine cleavage fluorescence; hit rate 0.3% among 47,000; AID 1645854, 2021; inhibition, % at 20 µM
USP10 block = inhibitors of human USP10 deubiquitinase. Ubiquitin carboxyl-terminal hydrolase 10 (Homo sapiens), Q14694. purified USP10, Ub-rhodamine fluorescence, 60 min. inhibition, % at 20 µM. hit rate 1.1% among 47,000
Target sequence (Q14694 whole entry, looked up): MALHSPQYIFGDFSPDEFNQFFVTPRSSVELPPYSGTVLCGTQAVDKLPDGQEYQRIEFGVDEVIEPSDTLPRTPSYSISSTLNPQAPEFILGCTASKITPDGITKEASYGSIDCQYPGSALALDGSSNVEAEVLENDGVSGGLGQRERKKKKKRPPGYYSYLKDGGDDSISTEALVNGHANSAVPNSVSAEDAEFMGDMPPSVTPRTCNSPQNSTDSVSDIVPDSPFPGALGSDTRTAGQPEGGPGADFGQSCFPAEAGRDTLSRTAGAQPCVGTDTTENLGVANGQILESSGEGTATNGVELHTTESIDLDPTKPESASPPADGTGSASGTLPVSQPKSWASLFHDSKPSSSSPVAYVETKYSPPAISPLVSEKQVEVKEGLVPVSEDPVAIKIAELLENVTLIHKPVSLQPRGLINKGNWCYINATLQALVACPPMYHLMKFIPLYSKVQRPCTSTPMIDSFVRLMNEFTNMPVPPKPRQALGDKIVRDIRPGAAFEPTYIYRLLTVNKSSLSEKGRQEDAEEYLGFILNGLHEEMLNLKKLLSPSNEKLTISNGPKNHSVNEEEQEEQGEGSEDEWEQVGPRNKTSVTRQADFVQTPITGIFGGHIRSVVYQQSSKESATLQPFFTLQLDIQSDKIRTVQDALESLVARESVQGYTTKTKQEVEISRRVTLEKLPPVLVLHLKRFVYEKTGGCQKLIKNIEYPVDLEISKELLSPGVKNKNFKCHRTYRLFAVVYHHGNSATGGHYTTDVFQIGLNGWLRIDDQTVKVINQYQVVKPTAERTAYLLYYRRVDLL
USP17 block = inhibitors of human USP17 deubiquitinase | inhibition, % at 50 µM | Ubiquitin carboxyl-terminal hydrolase 17-like protein 5 (Homo sapiens), A8MUK1 | purified USP17, Ub-rhodamine cleavage fluorescence, 3 h | hit rate 6.5% among 47,000
USP8 inh = inhibitors of human USP8 deubiquitinase; inhibition, % at 20 µM; Ubiquitin carboxyl-terminal hydrolase 8 (Homo sapiens), P40818; hit rate 4.2% among 47,000; AID 1645853, 2021; purified USP8, Ub-rhodamine cleavage fluorescence, 30 min
A number is an active result. No stated cut-off is given here; in the data, active means inhibition above about 30%; inactive means the rest.

`COc1ccccc1CNC(=O)c1c(O)c2cnn(-c3cccc(C)c3)c2[nH]c1=O` gave UCHL1 block inactive, USP30 inh inactive, USP7 block inactive, USP10 block inactive, USP17 block 39.1 and USP8 inh 81.6.
Cc1cccc(NC(=O)Nc2ccc(C)n(CC(=O)Nc3ccccc3)c2=O)c1 was read as UCHL1 block inactive, USP30 inh 41.2, USP7 block inactive, USP10 block inactive, USP17 block 60.9 and USP8 inh inactive.
Screening Cc1ccc2nc(-c3cc4ccc(C)c(C)c4[nH]c3=O)c(NC3CCCC3)n2c1 returned UCHL1 block inactive, USP30 inh inactive, USP7 block inactive, USP10 block inactive, USP17 block 41.3 and USP8 inh inactive.
`Cc1ccc(S(=O)(=O)NC(C(=O)N=c2sc3ccccc3n2C)C(C)C)cc1` (configuration not stated) gave UCHL1 block inactive, USP30 inh inactive, USP7 block inactive, USP10 block inactive, USP17 block 62.8 and USP8 inh inactive.
`CCCn1nnc2cc(S(=O)(=O)N3CCCCC3C(=O)O)ccc21` (configuration not stated) gave UCHL1 block inactive, USP30 inh inactive, USP7 block inactive, USP10 block inactive, USP17 block inactive and USP8 inh inactive.
`O=S(=O)(Nc1ccc2oc(-c3ccncc3)nc2c1)c1ccccc1` gave UCHL1 block inactive, USP30 inh 30.4, USP7 block inactive, USP10 block inactive, USP17 block 54.5 and USP8 inh inactive.
COc1ccc(C(=O)Cn2nc(-c3ccco3)c(-c3cc(C)no3)cc2=O)cc1 was read as UCHL1 block inactive, USP30 inh inactive, USP7 block inactive, USP10 block inactive, USP17 block 47 and USP8 inh inactive.
For CC(=O)[C@H]1c2c(c(O)c3c(O)cccc3c2-c2c3c(c(O)c4c(O)cccc24)C(=O)C[C@](C)(O)[C@H]3C(C)=O)C(=O)C[C@]1(C)O the results were UCHL1 block inactive, USP30 inh inactive, USP7 block inactive, USP10 block inactive, USP17 block 78.0 and USP8 inh 64.2.
Screening O=C(c1ccc2noc(-c3ccc(F)cc3)c2c1)N1CCN(c2ccccn2)CC1 returned UCHL1 block inactive, USP30 inh inactive, USP7 block inactive, USP10 block inactive, USP17 block inactive and USP8 inh inactive.
`Cc1cccc(C)c1OCC(=O)Oc1ccc(-n2cnnn2)cc1` gave UCHL1 block inactive, USP30 inh inactive, USP7 block inactive, USP10 block inactive, USP17 block inactive and USP8 inh inactive.
Screening O=C(Nc1ccc2[nH]ncc2c1)c1ccc(F)cc1 returned UCHL1 block inactive, USP30 inh inactive, USP7 block inactive, USP10 block inactive, USP17 block inactive and USP8 inh inactive.
Screening Cc1cn2c(=O)cc(COC(=O)c3ccc(NC(=O)c4ccccc4)cc3)nc2s1 returned UCHL1 block inactive, USP30 inh inactive, USP7 block inactive, USP10 block inactive, USP17 block 39.5 and USP8 inh inactive.
`Cc1ccc(C(C)NC(=O)c2cccc(-c3cnc(N4CCCC4)nc3)c2)cc1` (configuration not stated) gave UCHL1 block inactive, USP30 inh inactive, USP7 block inactive, USP10 block inactive, USP17 block inactive and USP8 inh inactive.
Screening Cn1nc(C(=O)NCCc2ccco2)c2c1-c1ccsc1CC2 returned UCHL1 block inactive, USP30 inh inactive, USP7 block inactive, USP10 block inactive, USP17 block inactive and USP8 inh inactive.
For O=C(Nc1cccc(N2CCCC2=O)c1)c1cccc2cccnc12 the results were UCHL1 block inactive, USP30 inh inactive, USP7 block inactive, USP10 block inactive, USP17 block 56 and USP8 inh inactive.
CC1=C(C(=O)NCc2ccccc2)C(c2cccc(F)c2)n2ncnc2N1 (configuration not stated) was read as UCHL1 block inactive, USP30 inh 33, USP7 block inactive, USP10 block inactive, USP17 block inactive and USP8 inh inactive.
For Cc1cc(-c2cnc(N3CCCCC3)nc2C2CCN(c3cnccn3)CC2)on1 the results were UCHL1 block inactive, USP30 inh 34.4, USP7 block inactive, USP10 block inactive, USP17 block inactive and USP8 inh inactive.
For O=C(Nc1cccc(Cl)c1)c1cc(-c2cccnc2)n[nH]1 the results were UCHL1 block inactive, USP30 inh 47, USP7 block inactive, USP10 block 47, USP17 block 83 and USP8 inh 83.
O=C(CSc1cn(CCNC(=O)c2ccccc2)c2ccccc12)Nc1ccccc1F was read as UCHL1 block inactive, USP30 inh inactive, USP7 block inactive, USP10 block inactive, USP17 block inactive and USP8 inh inactive.
For COc1ccc(CC(=O)N2CCc3nc(C(N)=O)sc3CC2)cc1 the results were UCHL1 block inactive, USP30 inh inactive, USP7 block inactive, USP10 block inactive, USP17 block inactive and USP8 inh inactive.
`Cn1c(CCN2CCN(c3ccccn3)CC2)nc2cc(NC(=O)c3ccccc3)ccc21` gave UCHL1 block inactive, USP30 inh inactive, USP7 block inactive, USP10 block inactive, USP17 block inactive and USP8 inh inactive.
`O=C(Nc1sc2c(c1-c1nc3ccccc3[nH]1)CCCC2)c1ccncc1` gave UCHL1 block inactive, USP30 inh inactive, USP7 block inactive, USP10 block inactive, USP17 block inactive and USP8 inh 31.2.
`Cc1ccc(C)c(NC(=O)Cn2ccc3ccn(C)c3c2=O)c1` gave UCHL1 block inactive, USP30 inh inactive, USP7 block inactive, USP10 block inactive, USP17 block 46.1 and USP8 inh inactive.
`Cc1ccc(CN(CCCn2ccnc2)Cc2cnn(C)c2)s1` gave UCHL1 block inactive, USP30 inh inactive, USP7 block inactive, USP10 block inactive, USP17 block inactive and USP8 inh inactive.
For Cc1ccc(-n2c(=O)n(CC(=O)N3CCC4(CC3)OCCO4)c3cccnc32)cc1 the results were UCHL1 block inactive, USP30 inh inactive, USP7 block inactive, USP10 block inactive, USP17 block inactive and USP8 inh inactive.
COc1ccc(N2CCN(C(=O)c3nnn(-c4ccc(OC)cc4)n3)CC2)cc1 was read as UCHL1 block inactive, USP30 inh 36, USP7 block inactive, USP10 block inactive, USP17 block inactive and USP8 inh inactive.
For COc1c([C@H](CC(C)C)OC(C)=O)ccc2c1C(=O)OCc1cc(C)cc(O)c1O2 the results were UCHL1 block inactive, USP30 inh inactive, USP7 block inactive, USP10 block inactive, USP17 block inactive and USP8 inh inactive.
`Cc1ccc2ncc(S(=O)(=O)c3ccccc3)c(N3CCOCC3)c2c1` gave UCHL1 block inactive, USP30 inh inactive, USP7 block inactive, USP10 block inactive, USP17 block inactive and USP8 inh inactive.
